PI4K2A block – qHTS for small molecular inhibitors of PI4K2A. 420,000 compounds, 0.13% hits. purified PI4K2A, ADP-Glo luminescence, 1 h; stronger effect = lower value. Phosphatidylinositol 4-kinase type 2-alpha (Homo sapiens), Q9BTU6. activity change, negative = inhibition, % at 76.9 µM; in the data active means activity change below about -50%; inconclusive means mostly about -30% to -49%;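 further: -100% = wells without enzyme as full effect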
Target sequence (Q9BTU6 whole entry, looked up): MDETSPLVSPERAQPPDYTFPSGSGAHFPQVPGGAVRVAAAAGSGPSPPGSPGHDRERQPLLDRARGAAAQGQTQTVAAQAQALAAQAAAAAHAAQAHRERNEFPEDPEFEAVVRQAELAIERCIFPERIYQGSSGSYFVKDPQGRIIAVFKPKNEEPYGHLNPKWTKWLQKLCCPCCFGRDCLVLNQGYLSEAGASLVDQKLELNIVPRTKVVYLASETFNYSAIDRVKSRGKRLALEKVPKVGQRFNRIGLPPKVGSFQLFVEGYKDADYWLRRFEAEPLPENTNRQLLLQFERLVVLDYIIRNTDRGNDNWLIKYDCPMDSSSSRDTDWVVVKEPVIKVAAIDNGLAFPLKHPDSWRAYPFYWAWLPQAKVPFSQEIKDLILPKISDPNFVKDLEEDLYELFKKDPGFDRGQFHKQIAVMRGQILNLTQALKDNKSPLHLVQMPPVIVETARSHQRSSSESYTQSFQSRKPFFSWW
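In this quantitative HTS, ADP production by PI4K2A was quantified luminescently after 1 h at ambient temperature; 100 microM adenosine served as plate-quality control.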
D3 ag – qHTS of D3 Dopamine Receptor Agonist: qHTS; D(3) dopamine receptor (Homo sapiens), P35462; max activation, %; 410,000 compounds, 0.58% hits; D3R DiscoveRx beta-arrestin cells, luminescence, 90 min; in the data active means max activation above about 30%; further: 0% is about no effect
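Agonist mode: compounds and dopamine controls were applied to plated cells for 90 min at 37 degrees C after an overnight attachment at 1500 cells/well. Luminescent read-out followed 30 - 60 minutes at room temperature with DiscoveRx detection reagent.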
PI5P4K alpha inh – qHTS for Inhibitors of phosphatidylinositol 5-phosphate 4-kinase (PI5P4K); Phosphatidylinositol 5-phosphate 4-kinase type-2 alpha (Homo sapiens), P48426; PI5P4Kalpha enzyme, ADP-Glo luminescence, 60 min; stronger effect = lower value; max response, %; 330,000 compounds, 1.2% hits; AID 652105, 2013; active means max response of -50% or lower; inconclusive means between -30% and -50%; inactive means -30% or higher; further: value at the top dose of about 77 µM; on the % scale 0 is the no-effect control and ±100 the full control effect
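ADP-Glo luminescence end-point read after a 60 min room-temperature kinase reaction of PI5P4Kalpha plus substrate, initiated with ATP at 5 microM final. Buffer: 0.038 M HEPES pH 7.4, EGTA, 0.1% CHAPS, 5% DMSO.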
LDHA block – qHTS assay for inhibitors of human lactate dehydrogenase; L-lactate dehydrogenase A chain (Homo sapiens), P00338; purified LDHA, NADH/diaphorase-resazurin fluorescence; stronger effect = lower value; activity change, % (values are at about 110 or 230 µM); 480,000 compounds, 0.15% hits; in the data active means activity change below about -30%; inconclusive means mostly about -25% to -30%;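 further: plate controls were DMSO wells for no effect and wells without enzyme for full effect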
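Human LDH5 at 2 nM final in Tris HCl pH 7.4 with 0.06 mM NADH and 0.2 mM pyruvate, reacted 5 minutes at room temperature. Remaining NADH coupled via diaphorase/resazurin; resorufin fluorescence read at 0 and 20 minutes, normalized to enzyme-free and DMSO wells.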
DRD3 antagonist – qHTS of D3 Dopamine Receptor Antagonist: qHTS; D(3) dopamine receptor (Homo sapiens), P35462; D3R cells, DiscoveRx beta-arrestin luminescence, antagonist mode; stronger effect = lower value; max response, negative = inhibition, %; 360,000 compounds, 2.5% hits; in the data active means max response below about -50%; inconclusive means no clear call, values can overlap the other calls; further: on the % scale 0 is the no-effect control and ±100 the full control effect
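Cells expressing the human receptor were seeded at 1500 cells/well, incubated overnight at 37 degrees C in 5% CO2, then exposed to library compounds with dopamine controls for 90 minutes at 37 degrees C before luminescent detection.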
Starred values were filed as active, the others as inactive; ? = inconclusive; . = no result shown. Only some compounds are listed: those with a hit (about 3.3% of all), similar ones and a draw of the others.

SMILES	PI4K2A block	D3 ag	PI5P4K alpha inh	LDHA block	DRD3 antagonist
c1ccn2c(c1)nc1c2nc2ccccn21	-8	8	.	7	2
COC(=O)C1=C(C)NC(=O)CC1C(=O)Nc1cc(Cl)cc(Cl)c1 (stereo not given)	.	.	.	-7	.
CCOCCCNC(=O)CSCc1nc(-c2ccc(C)cc2)oc1C	.	.	.	-34*	.
CC(=O)c1cc(F)c(N2CCN(C(=O)c3c(F)cccc3F)CC2)cc1C	.	.	.	1	.
CCOC(=O)C1CCN(Cc2ccc(F)c(F)c2)CC1	6	-30	.	-10	?
COc1cc(C)c(NC(=O)c2c(C)noc2C(C)C)cc1OC	.	.	.	-17	.
O=C(O)c1ccc2c(c1)C(=O)N(Cc1ccco1)C2=O	2	-2	-69*	3	-4
Cc1cccc(N(C)C(=S)Oc2ccc3ccccc3c2)c1	2	-10	21	0	-65*
CC(=O)NCCOc1ccc(C(=O)O)cc1	10	9	-8	-3	-55*
COc1ccccc1N1CCN(CCCCOc2c(OC)cccc2OC)CC1	3	-16	-1	-18	-108*
CC(C)c1cccc(OCCN2CCCC2)c1	-13	-19	-2	-15	-100*
COc1ccc2[nH]c3c(c2c1)CCN1C(=O)N([C@@H](C)C(=O)NCc2ccc(C)cc2)C(=O)[C@]31C	-3	31*	3	-3	2
CC(CN1CCN(C)CC1)OC(=O)c1ccc(Cl)cc1 (stereo not given)	-2	-11	-1	-2	-14
N#Cc1c(-c2ccccc2)ccn(Cc2cccc(Cl)c2)c1=O	6	-8	-5	-4	11
O=C1C=C(Nc2ccc(C(F)(F)F)cc2)CCC1	.	.	.	0	.
CC(NC(=O)CC(C)(C)CC(=O)O)c1cc2ccccc2o1 (stereo not given)	.	.	.	-2	.
Oc1c(N=Nc2nn[nH]n2)ccc2ccccc12	?	2	-82*	18	-5
COCc1cccc(-c2csc(C(C)(O)c3cccc(F)c3)n2)c1 (stereo not given)	-3	-21	6	-1	-90*
CCCC(=O)Nc1ccc2nc(N3CCN(C(=O)OCC)CC3)cc(C(=O)O)c2c1	.	.	.	25	.
CC(=O)c1ccc(OC2(C)CCN(Cc3csc4ccccc34)C2)cc1 (stereo not given)	-3	-10	0	-7	-53*
COc1ccc(-c2nc3nc(C)cc(N4CCCCCC4)n3n2)cc1	.	.	.	3	.
COc1cc(/C=N/NC(=O)c2ccc(NS(=O)(=O)c3cccs3)cc2)cc(OC)c1O	-2	2	-60*	5	20
Cc1cc(C(=O)N2CC=C(c3ccccc3)CC2)c(C)s1	.	.	.	-1	.
COc1ccccc1Oc1coc2cc(OS(C)(=O)=O)ccc2c1=O	.	.	.	1	.
Cc1ccc(S(=O)(=O)CCC(=O)OCC(=O)Nc2sccc2C#N)cc1	-5	0	-60*	2	11
SMILES	PI4K2A block	D3 ag	PI5P4K alpha inh	LDHA block	DRD3 antagonist
COc1ccccc1N=Cc1nc(-c2ccccc2)oc1OC(C)=O	22	1	1	-3	-56*
Cc1ccc(O)c(N=CC2=C(O)c3ccccc3C2=O)c1	-17	-12	?	12	-54*
O=C(NCc1ccc(OCC(F)(F)F)cc1)c1ccc(S(=O)(=O)N2CCCC2)cc1	.	.	.	-1	.
O=C(NCc1ccccc1C(F)(F)F)c1cccc2c1C(=O)c1ccc(N3CCCCC3)cc1S2(=O)=O	-1	33*	7	-17	56
O=C(CSc1nc2scc(-c3ccco3)c2c(=O)n1-c1ccccc1)N1CCOCC1	-5	31*	.	-1	12
C#CCOCCOCCOCCNc1nc(N2CCN(C(=O)CCCCCCCCCCNC(=O)[C@@H](CCSC)n3cc(CCO)nn3)CC2)nc(N2CCN(C(=O)CCCCCCCCCCNC(=O)[C@H]([C@@H](C)CC)n3cc(CCCCN=C(N)N)nn3)CC2)n1	2	1	-73*	0	-11
O=C(O)c1cc(O)c2c(c1)[C@@H]([C@H]1c3cc(C(=O)O)cc(O)c3C(=O)c3c(O[C@@H]4O[C@H](CO)[C@@H](O)[C@H](O)[C@H]4O)cccc31)c1cccc(O[C@@H]3O[C@H](CO)[C@@H](O)[C@H](O)[C@H]3O)c1C2=O	-64*	-20	-111*	-14	-50*
CC(C)CC(=O)NC(NC(=S)Nc1sc2c(c1C#N)CCCC2)C(Cl)(Cl)Cl (stereo not given)	-5	-5	-22	-7	-83*

Source: PubChem BioAssay (National Center for Advancing Translational Sciences (NCATS))
